IL1B NFkB pot = enhances IL-1B driven NFkB nuclear translocation; activation, % at 2 µM; AID 819; actives 0.3% (n = 94,000); HUVEC IL-1B NFkB p65 nuclear translocation imaging;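 active means activation above 40%, about the mean plus 3 SD, also judged a hit on visual image review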;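 further: percent activation is computed from the nuclear over cytoplasmic p65 intensity ratio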
IL1B NFkB inh = blocks IL-1B driven NFkB nuclear translocation in HUVEC cells | inhibition, % at 2 µM | HUVEC IL-1B NFkB p65 nuclear translocation imaging | AID 796 | actives 0.43% (n = 94,000);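 active means inhibition above about 30% together with a positive call from visual inspection of the well image, limit read from the data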;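 further: nuclear over cytoplasmic p65 intensity ratio measured by imaging; 0% = IL-1B stimulated DMSO wells and 100% = unstimulated DMSO wells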
Candida biofilm = kills Candida albicans biofilms; C. albicans biofilm + clotrimazole, Alamar Blue; inhibition, % at 6 µM; actives 0.14% (n = 85,000); AID 834;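 active means inhibition above 20%; inactive means inhibition below 20%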;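 further: preformed 24 hr biofilms exposed to compound for 48 hr; 0% = biofilm without compound and 100% = blank killed by clotrimazole plus chlorhexidine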
IL1B cytotox = toxic to HUVEC cells under IL-1B stimulation. HUVEC cell count loss, Hoechst imaging, IL-1B stimulated. cell count reduction, % at 2 µM. actives 0.41% (n = 94,000). AID 845;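 active means cell count reduction more than 3 SD above the screen-wide mean, cut at about 70% in these data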;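 further: normalized per plate to untreated control cells as the no-loss baseline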
EphB4 antag = antagonists of human EphB4-ephrin-B2 interaction. EphB4 LBD / TNYL-RAW-Alexa532 peptide, fluorescence polarization. inhibition, % at 7 µM. actives 0.15% (n = 97,000). AID 720;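 active means inhibition above the screen-wide mean inhibition plus 3 SD, cut at about 15% in these data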;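 further: 0% = DMSO wells and 100% = excess unlabeled TNYL-RAW peptide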
Target sequence (P54760 whole entry, looked up, the tested form may be a part): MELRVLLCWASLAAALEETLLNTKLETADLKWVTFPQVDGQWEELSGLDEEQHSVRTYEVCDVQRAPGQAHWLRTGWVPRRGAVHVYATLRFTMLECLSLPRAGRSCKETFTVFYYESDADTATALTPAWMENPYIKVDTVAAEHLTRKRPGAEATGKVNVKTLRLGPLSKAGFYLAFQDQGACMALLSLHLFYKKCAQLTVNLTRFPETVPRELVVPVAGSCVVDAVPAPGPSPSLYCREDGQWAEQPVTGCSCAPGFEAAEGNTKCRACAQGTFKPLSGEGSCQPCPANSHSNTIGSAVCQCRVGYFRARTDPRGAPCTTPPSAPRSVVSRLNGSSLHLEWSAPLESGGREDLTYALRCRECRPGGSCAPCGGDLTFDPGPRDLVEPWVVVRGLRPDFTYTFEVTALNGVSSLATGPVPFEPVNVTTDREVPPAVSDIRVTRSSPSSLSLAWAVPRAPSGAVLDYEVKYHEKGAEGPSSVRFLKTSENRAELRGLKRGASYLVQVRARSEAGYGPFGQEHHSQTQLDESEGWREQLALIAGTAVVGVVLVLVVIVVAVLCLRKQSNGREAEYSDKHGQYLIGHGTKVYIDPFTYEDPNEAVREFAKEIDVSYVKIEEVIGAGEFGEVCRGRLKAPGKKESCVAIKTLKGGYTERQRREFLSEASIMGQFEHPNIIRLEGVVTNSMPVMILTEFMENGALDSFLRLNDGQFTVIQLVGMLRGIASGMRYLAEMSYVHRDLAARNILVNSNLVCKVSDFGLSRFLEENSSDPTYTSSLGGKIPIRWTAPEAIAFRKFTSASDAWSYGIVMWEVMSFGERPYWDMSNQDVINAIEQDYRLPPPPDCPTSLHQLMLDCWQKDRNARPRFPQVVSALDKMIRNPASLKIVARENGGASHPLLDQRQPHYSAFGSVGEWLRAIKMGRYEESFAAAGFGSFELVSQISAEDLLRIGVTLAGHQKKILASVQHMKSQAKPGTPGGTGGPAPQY
* marks the source's active call; other numbers are inactive results; / = no result shown. Sampled rows, rich in hits. Any-hit rate of the full collection: about 1.1%.

SMILES	IL1B NFkB pot	IL1B NFkB inh	Candida biofilm	IL1B cytotox	EphB4 antag
COC(=O)c1c(C)[nH]c(C(=O)CN2CCOCC2)c1C	22	-22	3	2	-1
COC(=O)C1=C(C)N(CCc2ccccc2)C(=O)C1	-88	88*	11	93*	-2
Cc1ccc(C)c2[nH]c(=O)c(CCNC(=O)c3ccc(Br)o3)cc12	-43	43*	8	-11	14
O=[N+]([O-])c1nn(-c2ccc3c(c2)OCCO3)n(O)c1=NC1CCCCC1	1	-3	1	1	9
Cc1ccc(S(=O)(=O)NC2CCCc3ccccc32)cc1C (stereo not given)	12	-12	1	-58	3
Cc1cc(=O)n(CC(C)O)c(O)c1C#N (stereo not given)	-99	99*	3	89*	-3
COc1ccc2c(c1)-c1c(ssc1=S)C(C)(C)N2	-20	20	8	94*	5
CSc1nnc(-c2sc3cc(C(F)(F)F)cnc3c2-c2cccnc2)n1C	3	-3	54*	33	11
O=C(O)Cn1cc(C(=O)C2CC2)c2ccccc21	19	-19	10	82*	-1
c1ccc2oc(-c3ccc4nc[nH]c4c3)nc2c1	-52	52*	5	-31	4
CC(=O)c1ccc(N2CCN(C(=O)c3ccc(Br)cc3)CC2)c(F)c1	-1	1	4	12	21*
COc1nn(C(C)C(=O)N2N=C(C(F)F)CC2(O)C(F)F)cc1[N+](=O)[O-] (stereo not given)	-15	15	0	-2	4
CCCCC(CC)C(=O)NCc1ccccc1OC (stereo not given)	101*	-101	10	-9	1
COc1ccc2c(c1)c(=O)cc(C)n2CC(=O)NCc1ccco1	-7	7	4	9	-3
C=CCn1c(O)c(C(CC)=NCc2cccnc2)c(=O)[nH]c1=O	5	-5	-2	-25	3
O=C1CC(=O)N(Cc2ccco2)C(=S)N1	-32	32*	-5	5	1
CCOC(=O)c1ccc(Nc2nc(-c3cccnc3)nc3ccccc23)cc1	18	-18	/	86*	-11
Cn1c(=O)oc2cc(S(=O)(=O)N3CCN(Cc4ccc5c(c4)OCO5)CC3)ccc21	-11	11	7	87*	8
Cc1cc(C)cc(OCCCCCNCCO)c1	-4	4	4	-6	-4
CCOC(=O)N1CCC(n2c(SCC(=O)NCc3ccccc3)nc3ccccc3c2=O)CC1	-1	1	2	-23	16*
C/C(=N/OC(=O)c1c(F)cccc1F)c1nccs1	11	-11	/	-5	-7
O=C(O)CCN1C(=O)C2C3C=CC(C3)C2C1=O (stereo not given)	5	-5	0	66	-7
CCOC(=O)N1CCN(C(=O)CSc2nc3c(cnn3-c3ccc(C)cc3)c(=O)[nH]2)CC1	/	/	-3	/	/
CCCNC(=O)N1CCN(S(=O)(=O)c2ccc(C)c(C)c2)CC1	3	-3	20*	-5	1
Cc1cccn2c(=O)c3cc(C(=O)N4CCc5ccccc54)n(C)c3nc12	/	/	9	/	/
SMILES	IL1B NFkB pot	IL1B NFkB inh	Candida biofilm	IL1B cytotox	EphB4 antag
Cc1c(Cl)cccc1NC(=O)C1NC(=O)CC1c1ccccc1 (stereo not given)	19	-19	3	-8	-8
Cc1cc2nnc(SC3CCCCN(C(=O)c4ccc(F)cc4)C3=O)n2c2ccccc12 (stereo not given)	5	-5	8	-137	4
CCOC(=O)c1c(NC(=O)CSc2nnc(-c3ccncc3)n2Cc2ccco2)sc(C)c1C	15	-3	1	7	-5
CCSCc1nnc(SCC(=O)c2ccc(OC)cc2)n1C	15	-15	4	-15	5
CS(=O)(=O)N(CC(=O)N1CCN(c2ccccc2)CC1)c1ccc(Cl)c(C(F)(F)F)c1	13	-13	3	-83	-4
CN(C)C(=O)NCc1ccc(S(N)(=O)=O)cc1	-7	7	6	87*	-1
CN(C(=O)COc1cc(=O)n(C)c2ccccc12)c1ccc(Cl)cc1	8	-8	-13	5	-2
CCCCn1c(NC(=O)C2CCCCC2)nc2ccccc21	14	-14	3	9	4
O=C(Nc1ccc2c(c1)oc1ccccc12)N1CCOCC1	-17	17	2	71*	4
COc1cc2[nH]c(=O)n(CCC(=O)NC3CCCC3)c(=O)c2cc1OC	/	/	-1	/	/
COc1ccc(NC(=O)c2ccc(C)cc2Cl)c([N+](=O)[O-])c1	-11	11	/	79*	0
O=C(c1cccn2c(=O)c3cc4ccccc4cc3nc12)N1CCN(c2ccccc2)CC1	3	-3	12	-2	-6
CC1CC(C)CN(S(=O)(=O)c2ccc(F)c(C(=O)Nc3ccc(Cl)cc3F)c2)C1 (stereo not given)	1	-1	46*	11	3
COc1ccc(-c2nc(CS(=O)CC(=O)NCc3ccc(Cl)cc3)c(C)o2)cc1 (stereo not given)	/	/	-6	/	-4
O=C(O)/C(=C\c1ccco1)NC(=O)c1cccc2ccccc12	-4	4	/	-13	17*
CC(C)CC(=O)Nc1cccc(C(=O)Nc2ccccc2C(=O)O)c1	0	0	1	-15	-7
O=C(c1ccc(F)cc1)N1CCCCC(Sc2nnc3ccccn23)C1=O (stereo not given)	-30	30*	0	-12	4
COc1ccc(C)cc1NC(=O)CN1CCN(C/C=C/c2ccccc2)CC1	1	-1	/	-30	6
CCSc1nnc(NC(=O)Cc2cccc(OC)c2)s1	-36	36*	-4	47	1
COCCN(CC(=O)NCc1ccccc1)C(=O)CCC(=O)Nc1nccs1	41*	-41	3	2	-2
CC(=O)c1ccc(N2CCN(C(=O)COc3ccc(F)cc3)CC2)c(F)c1	/	/	7	/	/
CCOC(=O)N1CCC(c2cc(=O)n3[nH]cc(C(=O)OC)c3n2)CC1	19	-19	16	-6	3
O=C(Nc1ccc(-c2cn3ccsc3n2)cc1)C1CC1	17	-17	8	-54	-6
CC1CCc2c(sc3ncn4c(SCC(=O)NCc5ccco5)nnc4c23)C1 (stereo not given)	169*	-169	5	-16	-10
CN1CCN(Cc2nc3c(c(=O)n(C)c(=O)n3C)n2CCc2ccccc2)CC1	/	/	8	/	/
COc1ccccc1N1CCN(C(=O)c2cc(-c3ccc(Cl)cc3)on2)CC1	-44	44*	-3	14	1
O=S1(=O)c2cccc3cccc(c23)N1Cc1nnc(-c2ccccc2Br)o1	-4	4	8	27	16*
CCCC1=C(C(=O)OCC)C(c2ccccc2OC)NC(=O)N1 (stereo not given)	-9	9	-1	-20	-2
